Our source for the outcome and AC50 values is PubChem BioAssay (EPA / NIEHS).

Experiment [1] can be described thus: ATG_CRE_CIS: Attagene CIS-FACTORIAL HepG2 Assay for human cAMP Responsive Element (CRE) binding protein 3 (AID 2282926). The note with it: HepG2 CRE cis-reporter, Attagene multiplexed mRNA; actives raise or lower the signal. In outline: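 Multiplexed transcription-unit reporters transfected into HepG2; 24 h dosing; RT-PCR/capillary electrophoresis fluorescence read-out; bidirectional fit vs DMSO.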

Experiment [2] addresses CCAAT/enhancer-binding protein beta (Homo sapiens) (UniProt P17676). The experiment is described as follows: ATG_C_EBP_CIS: Attagene CIS-FACTORIAL HepG2 Assay for human CCAAT/Enhancer Binding Protein (C/EBP) beta (AID 2282927). Particulars: HepG2 Attagene cis-factorial transcription factor reporter; actives raise or lower the signal. In outline: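 Endogenous C/EBPb-driven reporter transcripts measured in transfected human HepG2 cells at 24 h via RT-PCR and capillary electrophoresis of labelled fragments. Activity fitted in both directions relative to DMSO baseline.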

The nature of experiment [3]: ATG_CMV_CIS: Attagene CIS-FACTORIAL HepG2 Assay for human CMV (Internal Marker) (AID 2282928).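 Note: endpoint acts as a background internal control marker rather than a target.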 Particulars: HepG2 CMV promoter reporter, transcription factor profiling; actives raise or lower the signal. In outline: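 Cell system: HepG2, transiently transfected multiple reporter units under cis promoters. Exposure: 24 h. Detection: RT-PCR, FAM labeling, HpaI digestion, capillary electrophoresis. Analysis: bidirectional, DMSO baseline.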

Experiment [4] in a line: ATG_DR4_LXR_CIS: Attagene CIS-FACTORIAL HepG2 Assay for human Liver X Receptor (LXR), DR4 submotif (AID 2282929). Particulars: HepG2 Attagene DR4 cis-reporter, mRNA transcription; actives raise or lower the signal. In outline: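 Total RNA from 24 h-treated, MRTU-transfected HepG2 cells underwent reverse transcription, PCR, fluorescent primer extension and restriction digestion before capillary electrophoresis. Both increases and decreases in reporter signal were fitted against DMSO.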

Experiment [5] concerns the target Aryl hydrocarbon receptor (Homo sapiens) (UniProt P35869). The experiment is described as follows: ATG_Ahr_CIS: Attagene CIS-FACTORIAL HepG2 Assay for human Aryl Hydrocarbon Receptor (Ahr) (AID 2282930). Particulars: HepG2 AhR cis-factorial reporter transcription; actives raise or lower the signal. Summed up: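 Reporter mRNA levels, quantified by RT-PCR and fluorescent capillary electrophoresis, reflect endogenous AhR transcriptional activity in HepG2 cells carrying transfected cis-promoter reporter constructs. Readout at 24 h post-dose; gain or loss fitted against DMSO baseline.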

The nature of experiment [6]: ATG_AP_1_CIS: Attagene CIS-FACTORIAL HepG2 Assay for human Activator Protein 1 (AP-1) (AID 2282931). Particulars: HepG2 Attagene cis-factorial AP-1 reporter mRNA; actives raise or lower the signal. In outline: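 HepG2, transient cis-reporter transfection; 24 h; readout RT-PCR/CE fluorescence; DMSO baseline, gain and loss fitted.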
Experiment [7] is described as follows: ATG_AP_2_CIS: Attagene CIS-FACTORIAL HepG2 Assay for human Activator Protein 2 (AP-2) (AID 2282932). The note with it: HepG2 AP-2 cis-reporter, Attagene transcription factor profiling; actives raise or lower the signal. In outline:
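HepG2, transient MRTU transfection, cis-regulated reporters; 24 h compound exposure; RNA isolated, RT-PCR, 6-FAM labelling, HpaI digest, CE fluorescence. DMSO = negative control/baseline, bidirectional fit.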

Experiment [8] can be described thus: ATG_BRE_CIS: Attagene CIS-FACTORIAL HepG2 Assay for human Bone Morphogenetic Protein (BMP) Response Element (BRE) (AID 2282933). Particulars: HepG2 BMP response element reporter, Attagene transcription factor profiling; actives raise or lower the signal. Summed up:
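Endogenous transcription factor activity at a BMP response element was monitored in transfected HepG2 cells 24 h after dosing. Fluorescent RT-PCR products were resolved by capillary electrophoresis, and activity was fitted in both directions versus DMSO.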

In experiment [9] the target is Transcription factor E2F1 (Homo sapiens) (UniProt Q01094). The experiment is described as follows: ATG_E2F_CIS: Attagene CIS-FACTORIAL HepG2 Assay for human E2F Transcription Factor 1 (AID 2282935). The note with it: HepG2 Attagene cis-reporter, E2F reporter RNA transcripts; actives raise or lower the signal. In outline: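 Cis-element reporter mRNA induction in transiently transfected HepG2, 24 h exposure. Activity fitted in both directions relative to DMSO negative control.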
Chain of Transcription factor E2F1 (Homo sapiens) (Q01094 whole entry, looked up): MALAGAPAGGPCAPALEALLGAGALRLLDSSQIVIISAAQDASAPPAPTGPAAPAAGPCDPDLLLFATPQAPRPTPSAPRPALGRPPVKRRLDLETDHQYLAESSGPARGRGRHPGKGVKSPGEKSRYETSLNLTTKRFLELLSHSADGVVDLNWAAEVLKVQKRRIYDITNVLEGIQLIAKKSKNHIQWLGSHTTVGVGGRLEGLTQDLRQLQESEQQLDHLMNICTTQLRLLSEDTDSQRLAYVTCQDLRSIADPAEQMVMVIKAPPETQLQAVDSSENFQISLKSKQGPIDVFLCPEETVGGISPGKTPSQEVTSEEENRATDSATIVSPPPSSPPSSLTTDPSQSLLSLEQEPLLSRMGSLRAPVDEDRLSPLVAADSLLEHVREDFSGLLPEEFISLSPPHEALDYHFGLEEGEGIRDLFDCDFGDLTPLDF

Activity calls are given as the source filed them. Rule for the calls: active = hit-call score of the fitted dose curve at least 0.9, where 1 is the maximum; inactive = score below 0.9.

Chain of Aryl hydrocarbon receptor (Homo sapiens) (P35869 whole entry, looked up): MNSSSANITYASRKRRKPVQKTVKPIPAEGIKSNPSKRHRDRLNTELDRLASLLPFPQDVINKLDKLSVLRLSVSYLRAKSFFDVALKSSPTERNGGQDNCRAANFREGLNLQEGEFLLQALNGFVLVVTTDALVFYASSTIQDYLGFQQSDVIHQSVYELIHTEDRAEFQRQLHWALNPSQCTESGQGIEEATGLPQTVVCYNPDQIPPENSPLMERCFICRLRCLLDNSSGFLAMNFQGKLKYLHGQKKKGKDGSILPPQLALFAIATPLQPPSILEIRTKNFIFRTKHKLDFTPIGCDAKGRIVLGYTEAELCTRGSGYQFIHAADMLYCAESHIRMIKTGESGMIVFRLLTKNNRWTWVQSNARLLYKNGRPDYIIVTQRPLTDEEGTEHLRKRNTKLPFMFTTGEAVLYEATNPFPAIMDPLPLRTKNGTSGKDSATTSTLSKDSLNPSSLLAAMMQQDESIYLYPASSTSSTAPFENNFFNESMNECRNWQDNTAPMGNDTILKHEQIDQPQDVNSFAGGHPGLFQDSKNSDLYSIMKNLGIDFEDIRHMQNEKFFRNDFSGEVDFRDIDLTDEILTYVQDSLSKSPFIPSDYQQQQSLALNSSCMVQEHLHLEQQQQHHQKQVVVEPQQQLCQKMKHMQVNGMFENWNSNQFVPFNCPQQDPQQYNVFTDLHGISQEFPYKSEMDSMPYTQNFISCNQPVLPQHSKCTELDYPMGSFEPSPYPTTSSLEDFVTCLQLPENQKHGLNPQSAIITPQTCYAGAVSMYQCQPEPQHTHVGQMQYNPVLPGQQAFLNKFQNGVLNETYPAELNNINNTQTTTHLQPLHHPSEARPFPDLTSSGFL
Chain of CCAAT/enhancer-binding protein beta (Homo sapiens) (P17676 whole entry, looked up, the tested form may be a part): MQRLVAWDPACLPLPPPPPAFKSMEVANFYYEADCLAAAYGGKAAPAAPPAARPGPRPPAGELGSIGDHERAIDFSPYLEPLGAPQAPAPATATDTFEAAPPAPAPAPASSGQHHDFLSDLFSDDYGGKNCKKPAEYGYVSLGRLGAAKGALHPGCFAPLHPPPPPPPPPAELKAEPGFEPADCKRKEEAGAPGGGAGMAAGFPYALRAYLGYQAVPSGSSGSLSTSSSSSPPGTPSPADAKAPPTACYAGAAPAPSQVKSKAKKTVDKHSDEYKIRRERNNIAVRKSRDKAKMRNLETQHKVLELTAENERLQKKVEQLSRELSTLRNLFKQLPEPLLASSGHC

For `CCCCCCC#CC(=O)OC`, the compound was classed as inactive in experiment [1], in experiment [2], in experiment [3], in experiment [4], in experiment [5] and in experiment [6]. For the same compound, the call in experiment [7], in [8] and in experiment [9] was inactive.
Regarding `CCO[Si](CCCS)(OCC)OCC`, the result in [1], in experiment [2], in experiment [3], in experiment [4], in experiment [5] and in experiment [6] was inactive. Besides, the result in experiment [7], in experiment [8] and in [9] was inactive.
For `CC(C)=CCO`, the compound was classed as inactive in experiment [1], in experiment [2], in experiment [3], in [4], in [5] and in experiment [6]. The compound was called inactive in experiment [7], in [8] and in [9].
Turning to `O=C(O)c1snc(Cl)c1Cl`, the AC50 in experiment [1] was 155 µM (active); in experiment [4], 100 µM (active); in experiment [5], 14.5 µM (active); in [6] it was 100 µM (active). Besides, the result in experiment [2], in [3], in [7], in experiment [8] and in experiment [9] was inactive.
As to `CCCCc1ccc(N)cc1`, the call in [1], in experiment [2], in [3], in experiment [4], in [5] and in experiment [6] was inactive. In addition, the call in [7], in experiment [8] and in experiment [9] was inactive.
For `CNCCCC12CCC(c3ccccc31)c1ccccc12`, the outcome in experiment [1], in [2], in [5], in experiment [6], in [7] and in experiment [8] was inactive. Besides, the outcome in [9] was inactive. Moreover, the AC50 in experiment [3] and in experiment [4] was 11.1 µM (active) in each case.
Take `C=CC(C)(CCC=C(C)C)OC=O` (centres undefined): the call in experiment [1], in experiment [2], in [3], in experiment [4], in experiment [5] and in experiment [6] was inactive. Further, the result in experiment [7], in experiment [8] and in [9] was inactive.
In the case of `C=C(C)C(=O)O[C@H]1C[C@@H]2CC[C@@]1(C)C2(C)C`, the compound was classed as inactive in experiment [1], in [2], in experiment [7] and in experiment [8]. Besides, the AC50 in [3] is 148 µM (active); in [4], 26.7 µM (active); in [5] it was 137 µM (active); in [6], 100 µM (active); in experiment [9] it was 100 µM (active).
Regarding `CCC/C=C/C=O`, the compound was called inactive in [1], in experiment [2], in [3], in [4], in [5] and in experiment [6]. Also, the compound was called inactive in [7], in experiment [8] and in [9].
As for `COC(=O)c1ccc(C)cc1`, the call in experiment [1], in experiment [2], in experiment [3], in [4], in experiment [5] and in [6] was inactive. The call in [7], in [8] and in experiment [9] was inactive.
As to `O=C(O)c1cn(C2CC2)c2cc(N3CCNCC3)c(F)cc2c1=O`, the compound was called inactive in experiment [1], in experiment [2], in [3], in experiment [4], in experiment [5] and in [6]. The compound was classed as inactive in experiment [7], in [8] and in experiment [9].
`CC(=O)OCCOC(C)=O`: the outcome in [1], in experiment [2], in experiment [3], in experiment [4], in [5] and in experiment [6] was inactive. In addition, the compound was classed as inactive in experiment [7], in experiment [8] and in experiment [9].
Turning to `Cc1ccc(S)cc1`, the result in experiment [1], in experiment [2], in [5], in experiment [7] and in experiment [9] was inactive. The AC50 was 34.4 µM (active) in experiment [3], 59.7 µM (active) in experiment [4], 119 µM (active) in [6] and 100 µM (active) in experiment [8].
In the case of `CCCCCOC(=O)CCC`, the compound was classed as inactive in [1], in [2], in experiment [3], in [4], in [5] and in experiment [6]. The compound was called inactive in [7], in experiment [8] and in experiment [9].
For `CC(C)(N)CO`, the call in experiment [1], in experiment [2], in experiment [3], in [4], in [5] and in experiment [6] was inactive. The outcome in [7], in experiment [8] and in experiment [9] was inactive.
`COc1nc(C)nc(N)n1`: the outcome in experiment [1], in [2], in [3], in experiment [4], in experiment [5] and in experiment [6] was inactive. Further, the result in experiment [7], in experiment [8] and in [9] was inactive.

Broadly, the AC50 is the concentration giving half of the maximal activity seen.
